Compound activity as filed in PubChem.
Compounds with a hit are over-represented: about 11% of the library has one in this group of screens.
Luciferase inh – Firefly luciferase inhibition profiling of diverse chemical library using quantitative high-throughput screening; Luciferin 4-monooxygenase (Photinus pyralis), P08659; purified P. pyralis luciferase, luminescence, biochemical; Potency, µM (titrated, usually from 115 µM), actives largely listed as inhibitors; 76,000 tested, 2.5% active; also: % is scaled to controls: 0 for no effect and ±100 for the full control effect; nearly all actives have a fitted effect of over 65% in size
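Inhibitors were tested against purified firefly luciferase in a biochemical, low-substrate format (both substrates at 10uM) and luminescence measured with a CCD imager.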
HEK293 tox – Cytotoxic Profiling in HEK 293 Cell Line of Diverse Libraries Using Quantitative High-Throughput Screening; HEK 293 viability, ATP luminescence (CellTiter-Glo), 48-72 h; Potency, µM (series often up to 115 µM), without a hit: top-dose activity change, negative = cytotoxicity, actives largely listed as inhibitors; 94,000 tested, 6.6% active; AID 1345083, 2018; also: % is scaled to controls: 0 for no effect and ±100 for the full control effect; nearly all actives have a fitted effect of over 60% in size
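qHTS cytotoxicity; HEK 293, 250 cells/well; compound pinned; 48 or 72 hr, 37 degree Celsius, 5% CO2, 95% humidity; CellTiter-Glo, 10 min RT; luminescence (ATP).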
NPR1 antag – Natriuretic polypeptide receptor (hNpr1) antagonism - Primary qHTS | HEK293 hNpr1 GloSensor cGMP, ANP-stimulated luminescence | 76,000 tested, 1.6% active | Atrial natriuretic peptide receptor 1 (Homo sapiens), P16066 | Potency, µM (top dose mostly 46.3 µM), for inactives: at the top dose activity change, negative = inhibition, most hits filed as inhibitors; calls by dose curve; also: % is scaled to controls: 0 for no effect and ±100 for the full control effect; nearly all actives have a fitted effect of over 60% in size
Target sequence (P16066 whole entry, looked up): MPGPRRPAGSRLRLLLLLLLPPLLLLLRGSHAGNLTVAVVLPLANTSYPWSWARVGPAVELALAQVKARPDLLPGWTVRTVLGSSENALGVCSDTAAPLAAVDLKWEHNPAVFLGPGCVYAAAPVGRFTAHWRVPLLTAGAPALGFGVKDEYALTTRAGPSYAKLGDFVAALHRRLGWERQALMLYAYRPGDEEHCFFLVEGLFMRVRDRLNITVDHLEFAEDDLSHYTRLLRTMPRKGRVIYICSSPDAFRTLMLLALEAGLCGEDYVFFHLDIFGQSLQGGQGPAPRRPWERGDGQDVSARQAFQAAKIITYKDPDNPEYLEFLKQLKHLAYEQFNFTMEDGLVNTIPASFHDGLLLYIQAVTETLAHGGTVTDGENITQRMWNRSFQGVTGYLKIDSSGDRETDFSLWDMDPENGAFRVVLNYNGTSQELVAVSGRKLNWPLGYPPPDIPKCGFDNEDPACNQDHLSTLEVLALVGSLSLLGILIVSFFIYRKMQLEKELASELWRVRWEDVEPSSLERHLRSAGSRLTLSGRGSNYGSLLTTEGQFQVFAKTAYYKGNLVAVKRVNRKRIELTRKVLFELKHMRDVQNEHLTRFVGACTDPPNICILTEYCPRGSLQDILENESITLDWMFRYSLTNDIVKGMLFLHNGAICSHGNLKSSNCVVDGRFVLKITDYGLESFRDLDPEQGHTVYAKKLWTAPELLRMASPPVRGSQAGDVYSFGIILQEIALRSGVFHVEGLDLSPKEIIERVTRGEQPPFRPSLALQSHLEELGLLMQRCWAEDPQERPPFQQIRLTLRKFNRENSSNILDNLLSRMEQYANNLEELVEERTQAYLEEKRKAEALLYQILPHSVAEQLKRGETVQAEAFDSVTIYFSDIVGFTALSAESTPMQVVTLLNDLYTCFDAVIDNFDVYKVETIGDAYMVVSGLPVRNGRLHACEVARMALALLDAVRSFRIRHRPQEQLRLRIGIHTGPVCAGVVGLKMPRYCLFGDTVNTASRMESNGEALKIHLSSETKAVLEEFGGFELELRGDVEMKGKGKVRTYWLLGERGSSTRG
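HEK293 cells stably expressing human Npr1 and cGMP GloSensor pGS-40F, loaded 2 h with 2% GloSensor reagent, given compound 30 min at room temperature. Luminescence read before and 20 min after 0.1 nM hNppA.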
3T3 cytotox – Cytotoxic Profiling in NIH 3T3 Cell Line of Diverse Libraries Using Quantitative High-Throughput Screening; NIH 3T3 viability, CellTiter-Glo ATP luminescence, 48-72 h; Potency, µM (titrated, usually from 96.7 µM), for the others: at the highest dose activity change, negative = cytotoxicity, most hits filed as inhibitors; 94,000 tested, 4.3% active; AID 1345082, 2018; also: % is scaled to controls: 0 for no effect and ±100 for the full control effect; nearly all actives have a fitted effect of over 55% in size
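First NIH 3T3 cells are plated at 400 cells/well; next compound is pinned in; then plates incubate 48 or 72 hr at 37 °C; finally CellTiter-Glo is added and luminescence read after 10 min.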
NPR1 antag cnf – Natriuretic polypeptide receptor (hNpr1) antagonism - Confirmation; shares compounds with NPR1 antag; HEK293 hNpr1 cGMP GloSensor luminescence, ANP-stimulated; Potency, µM (series often up to 57.6 µM), inactives show top-dose activity change, negative = inhibition, actives largely listed as inhibitors; 1,400 tested, 76% active; AID 1347044, 2019; calls by dose curve; also: nearly all actives have a fitted effect of over 70% in size
Npr2 selectivity – Natriuretic polypeptide receptor (hNpr2) antagonism - Subtype selectivity assay | shares compounds with NPR1 antag | HEK293 hNpr2 GloSensor cGMP luminescence, CNP-stimulated | Potency, µM (titrated, usually from 57.6 µM), for inactives: at the top dose activity change, negative = inhibition, actives largely listed as inhibitors | 1,400 tested, 67% active | AID 1347046, 2019; calls by dose curve; also: nearly all actives have a fitted effect of over 70% in size
FLuc counter – Natriuretic polypeptide receptor (hNpr1) antagonism - Confirmation firefly luciferase (FLuc) inhibition counterscreen. Potency, µM (highest dose often 57.6 µM), inactives show at the highest dose activity change, negative = inhibition, hits mostly inhibitors. shares compounds with NPR1 antag. 1,400 tested, 0.7% active. purified FLuc enzyme, luminescence, Km substrate; also: 0% is about no effect
GloSensor ctrl – Natriuretic polypeptide receptor (hNpr1) antagonism - Counterscreen GloSensor control cell line. shares compounds with NPR1 antag. HEK293 GloSensor cGMP, SNP-stimulated, luminescence. Potency, µM (series often up to 57.6 µM), without a hit: at the top dose activity change, negative = inhibition, usual class: inhibitors. 1,400 tested, 69% active; calls by dose curve; also: % is scaled to controls: 0 for no effect and ±100 for the full control effect; nearly all actives have a fitted effect of over 70% in size
* = called active by the depositor; i = inactive; ? = inconclusive; . = not tested or not shown; [ ] = remark or other dose. Unless noted, calls follow the shape of the dose curve; as a rule, active = well fitted curve in the direction sought with a large enough effect; inconclusive = small, poorly fitted or top-dose-only effect, or another doubt; inactive = no such curve, though single readings can be large; an effect the other way counts as inactive or inconclusive. Potency is read from the fitted curve at half-maximal effect.

SMILES | Luciferase inh | HEK293 tox | NPR1 antag | 3T3 cytotox | NPR1 antag cnf | Npr2 selectivity | FLuc counter | GloSensor ctrl
O=C(Nc1cc(F)c(F)c(F)c1)N1CC2CC(C1)[C@H]1CCCC(=O)N1C2 (some centres undefined) | i | 4.8% | -3.6% | i | . | . | . | .
O=C(NC1CCCN(CCn2nc3n(c2=O)CCCC3)C1)c1ccc(C(F)(F)F)cc1 (centres undefined) | . | 4.6% | . | -15.7% | . | . | . | .
CC(C)c1nc2ccccc2n1CCNC(=O)Cn1nc2c(cc1=O)CCCCC2 | i | 4.3% | 4.9% | i | . | . | . | .
O=C1NC(=NC2CCCC2)C2(CCN(Cc3ccccc3)C2)N1c1cccnc1 (centres undefined) | . | 0.0% | . | ? | . | . | . | .
Cn1nc(C2CCN(C(=O)c3ccc4ccccc4n3)CC2)n(-c2ccccc2)c1=O | . | -8.1% | . | ? | . | . | . | .
CC1(NC(=O)C2CC2)CN(c2ccc(Oc3ccccc3)cc2)C1 | i | ? | 20µM* | -27.5%[138 µM] | 17.7µM* | 22.2µM* | -0.6%[86.2 µM] | 15.7µM*
NC(=O)Cc1c[nH]c2ncc(-c3ccccc3Oc3ccccc3)cc12 | i | ? | 25.1µM* | ? | 35.3µM* | 35.3µM* | -1.2%[86.2 µM] | 19.8µM*
Cc1nn2c(c1-c1ccnn1C(C)C)N(Cc1cccc(C#N)c1)CCC2 | i | 14.1µM* | ? | 14.1µM* | 2.8µM* | ? | -0.8%[86.2 µM] | ?
Cc1ccc([S+](=O)([O-])N2CCCC(N3C(=O)c4c(c(C)nn4-c4ccccc4)C3C(C)C)C2)cc1 (centres undefined) | . | i | . | -18.5% | . | . | . | .
Cc1nn2c(c1-c1ccccc1OCc1ccccc1)N(C(=O)Cc1ccc3c(c1)OCO3)CCC2 | i | 79.4µM* | 8.91µM* | 12.6µM* | 10.9µM* | 6.11µM* | 0.7% | -0.6%
CC(=O)NC1(C)CCCN(c2ccc(Oc3ccccc3)cc2)C1 (centres undefined) | i | ? | 17.8µM* | ? | 19.8µM* | 19.8µM* | ? | 15.7µM*
CC1=C(C(=O)OC(C)C)C(c2ccc(C)cc2)CC(=O)N1Cc1cccc(C#N)c1 (centres undefined) | i | 35.5µM* | ? | ? | ? | ? | 1.2% | -1.8%
Cc1nnc2ccc(N3CCC(NC(=O)c4ccc(C(F)(F)F)cc4)C3)nn12 (centres undefined) | . | -17.6% | . | -20.8% | . | . | . | .
COc1ccc(S(=O)(=O)N[C@H]2C[C@@H](c3nc(-c4ccc5c(c4)OCO5)no3)N(C)C2)cc1 | i | ? | ? | ? | . | . | . | .
Cc1nn2c(c1-c1ccccc1Oc1ccccc1)N(C(=O)Cc1ccc3c(c1)OCO3)CCC2 | i | ? | 7.94µM* | ? | 10.9µM* | 5.44µM* | -4.2% | -23.9%
COc1ccc(-c2cnc3[nH]cc(CC(=O)Nc4cccc(N(C)C)c4)c3c2)cc1 | i | ? | ? | ? | ? | ? | -9.0%[86.2 µM] | -24.6%[86.2 µM]
O=C1CC2(CCN(C(=O)c3ccc(Cl)cc3)CC2)Oc2ccccc2N1 | . | ? | . | -22.1% | 17.2µM* | 19.3µM* | 4.3% | 12.2µM*
O=C(c1nc2sccn2c1Br)N1CCC(N2CCCCCC2=O)CC1 | i | -6.7% | 1.1% | -20.6% | . | . | . | .
COCCNC(=O)[C@@H]1CCCN1c1nccc(Nc2ccccc2Cl)n1 | . | -30.0% | . | -27.6% | . | . | . | .
COCC1CN(C(C)=O)CC12CCN(C(=O)Cc1cccc(F)c1)CC2 (centres undefined) | i | i | 10.8% | i | . | . | . | .
Cc1cc(C)cc(NC(=O)N2CCCC(c3noc(COc4ccccc4)n3)C2)c1 (centres undefined) | ? | ? | -19.2% | ? | . | . | . | .
COCC1CN(C2CCC2)CC12CCN(C(=O)Cc1cccc(OC)c1)CC2 (centres undefined) | i | ? | -14.6% | ? | . | . | . | .
CC(C)c1noc(-c2cn(C3CCN(C(=O)c4ccc(Cl)s4)C3)nn2)n1 (centres undefined) | i | ? | 8.91µM* | ? | 12.2µM* | 12.2µM* | -1.4% | 13.7µM*
Cc1nc(-c2ccccc2)n(CC(=O)Nc2ccc(Cl)cc2)c(=O)c1CCO | i | ? | -17.6% | -29.2% | . | . | . | .
C1CNC(c2nc(C3CCOCC3)no2)C1 (centres undefined) | i | ? | 3.2% | i | . | . | . | .
SMILES | Luciferase inh | HEK293 tox | NPR1 antag | 3T3 cytotox | NPR1 antag cnf | Npr2 selectivity | FLuc counter | GloSensor ctrl
O=C(N[C@H]1CCN2C(=O)c3cc(-c4ccc(F)cc4F)ccc3NC(=O)[C@H]12)c1cccs1 | i | ? | -22.7% | ? | ? | ? | ? | -23.3%
Cc1ccccc1-c1cnc2[nH]cc(CC(=O)NC(C)C)c2c1 | i | ? | 28.2µM* | ? | 31.4µM* | 31.4µM* | 5.3%[86.2 µM] | 35.3µM*
CSc1ccc(-c2cccc(CN3CCC(NC(=O)c4ccc(F)cc4)CC3)c2)cc1 | . | -7.8% | . | -14.6% | . | . | . | .
Cc1cnc(C)c(-c2cc(O)c3c(c2)CN(C(=O)c2ccncn2)CCO3)n1 | i | -1.2% | 1.3% | -18.8% | . | . | . | .
C=CCOCC(O)CN1CCC(=O)N(Cc2ccccc2)Cc2cc(F)ccc21 (centres undefined) | . | ? | . | -29.1% | . | . | . | .
COc1ccc(-c2cnc3[nH]cc(CC(=O)Nc4cccnc4)c3c2)cc1 | i | 70.8µM* | ? | ? | ? | -29.0%[86.2 µM] | ? | -22.7%[86.2 µM]
O=C(NCc1ccccc1Cl)C1CN(C2CCCC2)C(=O)N1 (centres undefined) | . | -22.0%[172 µM] | . | ? | . | . | . | .
